Results on seven molecules are retold here after PubChem BioAssay (NCI).

Test systems include HCT-15 colon; HT29 colon; SNB-75 CNS; SNB-19 CNS; U251 CNS; PC-3 prostate; SK-MEL-5 melanoma; UACC-62 melanoma; LOX IMVI melanoma; SK-MEL-28 melanoma; SK-MEL-2 melanoma; EKVX NSCLC; SN12C renal; UO-31 renal; TK-10 renal; ACHN renal; A498 renal; CCRF-CEM leukemia; MOLT-4 leukemia; SR leukemia.
Experiment in all cases: NCI-60 one-dose screen, 48 h (100 = growth as untreated, 0 = no growth, -100 = all killed)
What all share (conditions): 10 µM unless noted

The structures appear in SMILES notation. The panel holds about 83,000 compounds, 20% with a hit somewhere; the sample as a whole holds those more often.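 Cell lines were cultured in 96-well plates, exposed to a single compound concentration, and assessed for percent growth 48 hours later.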 A number with no mark means an inactive call. Calls of active or inactive are those of the source. The calls were made as follows: active = growth percent below 10; inactive = the rest.

For `O=C(Nc1ccc2ncnc(Nc3cccc(C(F)(F)F)c3)c2c1)c1cccs1`, the growth with HCT-15 colon is 38.9%; in the experiment with HT29 colon, 18%; in the experiment with SNB-75 CNS it was 89.2%; with SNB-19 CNS it was 40.1%; with U251 CNS it was 17%; with PC-3 prostate, 20.9%. In addition, the growth was 61.1% in the experiment on SK-MEL-5 melanoma; 67.5% in the experiment with UACC-62 melanoma; 65.5% with LOX IMVI melanoma; 89.1% with SK-MEL-28 melanoma; 90.7% in the experiment with SK-MEL-2 melanoma; 32.5% in the experiment on EKVX NSCLC. In addition, the growth is 68.5% in the experiment with SN12C renal; 51.1% in the experiment on UO-31 renal; 47.4% with TK-10 renal; 47.4% in the experiment on ACHN renal; 18.9% with A498 renal; 37.2% with CCRF-CEM leukemia. The growth with MOLT-4 leukemia was 17.6%; in the experiment with SR leukemia, 33.8%.

With `CC(C)C[C@H](C(=O)O)N(C)C(=O)[C@@H]1CCCN1C(=O)[C@H](C)OC(=O)[C@H](CCC(N)=O)NC(=O)[C@@H]1CCC(=O)N1`, the growth with HCT-15 colon is 95.9%; in the experiment with HT29 colon it was 104%; in the experiment on SNB-75 CNS, 84.3%; in the experiment with SNB-19 CNS it was 102%; in the experiment with U251 CNS, -37% (active); with PC-3 prostate, 96.6%. Moreover, the growth with SK-MEL-5 melanoma was 95.6%; with UACC-62 melanoma, 102%; in the experiment with LOX IMVI melanoma it was 104%; in the experiment on SK-MEL-28 melanoma, 103%; in the experiment on SK-MEL-2 melanoma it was 110%; in the experiment with EKVX NSCLC, 94.1%. Besides, the growth with SN12C renal was 97.1%; with UO-31 renal, 88.3%; in the experiment with TK-10 renal it was 105%; with ACHN renal it was 106%; in the experiment on A498 renal, 107%; in the experiment with CCRF-CEM leukemia it was 102%. Further, the results for the growth in the experiment on MOLT-4 leukemia and in the experiment on SR leukemia were 111% and 94.4%, respectively.

On to `O=C1CCc2ccccc2N1`, for which the growth with HCT-15 colon was 103%; with HT29 colon, 102%; in the experiment with SNB-75 CNS it was 78.1%; in the experiment on SNB-19 CNS it was 96.2%; in the experiment with U251 CNS it was 102%; in the experiment on PC-3 prostate, 102%. In addition, the growth in the experiment with SK-MEL-5 melanoma is 98.9%; with UACC-62 melanoma, 97.6%; in the experiment on LOX IMVI melanoma it was 94.4%; with SK-MEL-28 melanoma it was 104%; in the experiment on SK-MEL-2 melanoma, 101%; with EKVX NSCLC, 75.5%. For the same molecule, the growth in the experiment on SN12C renal was 99.1%; in the experiment on UO-31 renal, 90.3%; with TK-10 renal, 88.2%; in the experiment with ACHN renal, 100%; in the experiment with A498 renal it was 111%; in the experiment with CCRF-CEM leukemia, 107%. Besides, the growth is 110% with MOLT-4 leukemia and 93.5% in the experiment with SR leukemia.

For `O=C(/C(=C\c1c(-c2ccccc2)[nH]c2ccccc12)S(=O)(=O)c1ccccc1)c1ccccc1`, the growth in the experiment with HCT-15 colon is 57.4%; in the experiment with HT29 colon, 65.9%; in the experiment with SNB-75 CNS, 45.4%; in the experiment on SNB-19 CNS, 73.8%; in the experiment on U251 CNS, 58.6%; in the experiment with PC-3 prostate it was 16.6%. For the same molecule, the growth with SK-MEL-5 melanoma was 47.7%; in the experiment with UACC-62 melanoma, 39.8%; in the experiment with LOX IMVI melanoma, 58.9%; in the experiment with SK-MEL-28 melanoma it was 76.2%; in the experiment with SK-MEL-2 melanoma it was 35.8%; in the experiment with EKVX NSCLC it was 28.7%. Besides, the growth was 82% with SN12C renal; 60.9% in the experiment with UO-31 renal; 78.2% in the experiment on TK-10 renal; 48.7% in the experiment on ACHN renal; 54.3% in the experiment with A498 renal; 21% with CCRF-CEM leukemia. For the same molecule, the growth in the experiment on MOLT-4 leukemia was 3.71% (active); in the experiment on SR leukemia, 15.1%.

For the molecule `COc1ccc2c(c1)/C(=C1\S/C(=N/c3nnc(C)s3)NC1=O)C(=O)N2Cc1ccc(Cl)cc1`, the growth is 28% in the experiment with HCT-15 colon; 54.7% with HT29 colon; 71% in the experiment on SNB-75 CNS; 35.7% with SNB-19 CNS; 26% in the experiment on U251 CNS; 36.6% with PC-3 prostate. Besides, the growth with SK-MEL-5 melanoma was 30.9%; in the experiment with UACC-62 melanoma, 32.8%; in the experiment with LOX IMVI melanoma, 39.4%; with SK-MEL-28 melanoma, 49.2%; with SK-MEL-2 melanoma, 43.4%; with EKVX NSCLC it was 38.8%. Also, the growth is 51.6% in the experiment with SN12C renal; 57.7% with UO-31 renal; 58.4% with TK-10 renal; 55.3% in the experiment with ACHN renal; -4.96% (active) with A498 renal; 31.7% in the experiment with CCRF-CEM leukemia. Besides, the values for the growth in the experiment on MOLT-4 leukemia and in the experiment with SR leukemia were 24.6% and 55.7%, respectively.

`COc1ccc(C(=S)c2cc(OC)c(OC)c(OC)c2)cc1OC(=O)CCl`: the growth with HCT-15 colon was 14.3%; in the experiment on HT29 colon it was 24%; in the experiment on SNB-75 CNS it was 53.8%; in the experiment on SNB-19 CNS, 31.4%; in the experiment with U251 CNS, 4.79% (active); in the experiment on PC-3 prostate it was 14.1%. Moreover, the growth was -29.7% (active) in the experiment with SK-MEL-5 melanoma; 47.9% in the experiment on UACC-62 melanoma; 19.6% with LOX IMVI melanoma; 67.8% with SK-MEL-28 melanoma; 41.9% with SK-MEL-2 melanoma; 71.8% with EKVX NSCLC. The growth is 34.6% in the experiment on SN12C renal; 45.5% with UO-31 renal; 65.2% with TK-10 renal; 41.9% with ACHN renal; 16% in the experiment with A498 renal; 14.3% in the experiment on CCRF-CEM leukemia. Also, the values for the growth with MOLT-4 leukemia and in the experiment on SR leukemia were 15.3% and 11%, respectively.

For the molecule `CCCCN(CCCC)CC(CN(CC)CC)OC(=O)Nc1ccccc1` (stereo not given), the growth in the experiment on HCT-15 colon was 63.4%; in the experiment with HT29 colon, 37.1%; with SNB-75 CNS it was 78.3%; in the experiment on SNB-19 CNS it was 107%; with U251 CNS it was 96.8%; in the experiment with PC-3 prostate, 89.6%. Further, the growth with SK-MEL-5 melanoma was 100%; in the experiment on UACC-62 melanoma, 111%; in the experiment with LOX IMVI melanoma it was 87.7%; with SK-MEL-28 melanoma, 105%; in the experiment with SK-MEL-2 melanoma it was 99.4%; in the experiment with EKVX NSCLC, 91.7%. In addition, the growth in the experiment with SN12C renal was 94.4%; with UO-31 renal, 69.7%; in the experiment on TK-10 renal, 85.5%; in the experiment with ACHN renal, 99.2%; in the experiment on A498 renal it was 117%; in the experiment with CCRF-CEM leukemia, 98.1%. Also, the values for the growth in the experiment with MOLT-4 leukemia and with SR leukemia were 80.8% and 86.3%, respectively.
